# PubChem BioAssay (Tox21)
# Where “and” joins values, the source holds several entries; their conditions need not be identical. Identical values can stand only once. Records with an inconclusive call do not appear. Entries that show only a call come without a potency. Some structures have more than one record in an assay (separate samples or runs), and their calls can disagree. Calls of active or inactive are those of the source. Unless noted, calls come from the whole dose curve.
# Assays:
# [1] = Nuclear factor erythroid 2-related factor 2/antioxidant responsive element (Nrf2/ARE) small molecule agonists: qHTS cell viability counter screen in human keratinocytes (AID 1919968; active = well fitted curve in the direction sought with a large enough effect in the repeat runs; an effect the other way counts as inactive or inconclusive; note: nearly all actives have a fitted effect of over 55% in size)
# Summary of the method: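 Measured as CellTiter-Fluor fluorescence, this readout tracks cytotoxicity in the same wells as the ARE-luciferase screen. HaCaT reporter cells (1,500/well) received compounds after a 5 h pre-incubation and were exposed for 23 h.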
# [2] = Nuclear factor erythroid 2-related factor 2/antioxidant responsive element (Nrf2/ARE) small molecule agonists: luciferase reporter gene qHTS assay in human keratinocytes (AID 1919969); note: nearly all actives have a fitted effect of over 35% in size; note: potency is the fitted concentration of half-maximal effect
# [3] = target: Gonadotropin-releasing hormone receptor (Homo sapiens) (UniProt P30968); assay: Human gonadotropin-releasing hormone receptor (GnRHR) small molecule agonists, calcium flux assay in GnRHR-HEK293 cells (AID 1920063); note: nearly all actives have a fitted effect of over 35% in size
# Summary of the method: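 Fluorescence kinetics (480 nm excitation, 540 nm emission; 3 min, 1 s steps) report calcium mobilisation in human GnRHR-HEK293 cells in agonist mode. Dye incubation: 1 h, 37 C.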
# [4] = target: KiSS-1 receptor (Homo sapiens) (UniProt Q969F8); assay: Human kisspeptin (KISS1R) small molecule agonists, calcium flux assay in KISS1R-HEK293 cells (AID 1920064; active = well fitted curve in the direction sought with a large enough effect in the repeat runs; an effect the other way counts as inactive or inconclusive)
# Summary of the method: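 Measures KISS1R agonism through calcium-sensitive dye fluorescence in stably transfected HEK293 cells, read for 3 min after pin-tool compound delivery; 15-point titrations in triplicate.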
# [5] = G protein-coupled receptor (GPCR) small molecule agonists, calcium flux assay: HEK293 wild type cell line counter screen (AID 1920065)
# Summary of the method: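 Readout: fluorescence at 480 nm excitation/540 nm emission, sampled at 1 s intervals for 3 min. Cells had been cultured 18 h, then dye-loaded 1 h at 37 C before compound or ATP addition.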
# [6] = p53 small molecule agonists, cell-based qHTS assay with human liver microsomes (AID 1963577)
# Summary of the method: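 Cells carrying a p53-responsive bla reporter were rested 5 h (37 C, 5% CO2) before compound transfer. Human liver microsomes plus NADPH, 0.5 mg/mL final apiece, supplied metabolism during the 16 h 37 C exposure.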
# [7] = p53 small molecule agonists, cell-based qHTS assay with human liver microsomes: qHTS cell viability counter screen (AID 1963579); note: nearly all actives have a fitted effect of over 45% in size
# Summary of the method: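 Seed p53RE-bla cells at 4,000 per well; incubate 5 h at 37 C; add compound, human liver microsomes and NADPH; incubate 16 h at 37 C; add CellTiter-Glo; after 30 min at room temperature, read luminescence.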
# [8] = p53 small molecule agonists, cell-based qHTS assay with rat liver microsomes: qHTS cell viability counter screen (AID 1963580); note: nearly all actives have a fitted effect of over 45% in size
# Summary of the method: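 p53RE-bla HCT-116 cells (4,000/well) rested 5 h at 37 C, then given Tox21 compounds in DMSO with rat liver microsomes (0.5 mg/mL final) plus NADPH (0.5 mg/mL final) for 16 h at 37 C. Viability read by CellTiter-Glo luminescence after 30 min at room temperature.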
# [9] = p53 small molecule agonists, cell-based qHTS assay: qHTS cell viability counter screen (AID 1963581); note: nearly all actives have a fitted effect of over 45% in size
# Summary of the method: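 In the same plates used for the p53 bla reporter, HCT-116 cells given compounds for 16 h at 37 C received CellTiter-Glo; luminescence was recorded 30 min later at room temperature.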
# [10] = p53 small molecule agonists, cell-based qHTS assay (AID 1963582; active = well fitted activation curve with a large enough effect in the signal ratio in the repeat runs, not every such curve was filed as active; the % refers to the signal ratio)
# Summary of the method: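 Compounds are pin-transferred in DMSO onto p53RE-bla cells and incubated 16 h at 37 C. The B/G FRET beta-lactamase substrate is then applied for 2 h at RT and fluorescence recorded.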
# [11] = target: 5-hydroxytryptamine receptor 2A (Homo sapiens) (UniProt P28223); assay: 5-hydroxytryptamine receptor 2A (HTR2A) small molecule antagonists, cell-based qHTS assay (AID 1963586); note: nearly all actives have a fitted effect of over 45% in size
# Summary of the method: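 Antagonist-mode intracellular calcium assay: DOI (4 nM) added after 5 min compound pre-incubation at room temperature to dye-loaded HTR2A-CHO cells. Fluorescence followed for 3 min, sampled every second.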
# [12] = target: 5-hydroxytryptamine receptor 2A (Homo sapiens) (UniProt P28223); assay: 5-hydroxytryptamine receptor 2A (HTR2A) small molecule agonists, cell-based qHTS assay (AID 1963587); note: nearly all actives have a fitted effect of over 30% in size
# Summary of the method: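 HTR2A-CHO cells, plated 18 h at 37 C/5% CO2, dye-loaded 1 h at 37 C; compounds in DMSO added by pin tool (agonist mode). Intracellular calcium flux read as kinetic fluorescence on FDSS over 2 min at 1 s intervals.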
# [13] = target: Muscarinic acetylcholine receptor M1 (Homo sapiens) (UniProt P11229); assay: Cholinergic receptor muscarinic 1 (CHRM1) small molecule antagonists, cell-based qHTS assay (AID 1963588); note: nearly all actives have a fitted effect of over 40% in size; note: potency is the fitted concentration of half-maximal effect
# Summary of the method: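 CHRM1-CHO calcium-flux assay, antagonist mode. Cells were seeded 18 h, dye-loaded 1 h at 37 C and given compound for 5 min at RT, then acetylcholine was added at 50nM. FDSS fluorescence was read 3 min; 15 concentrations, three runs.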
# [14] = target: Muscarinic acetylcholine receptor M1 (Homo sapiens) (UniProt P11229); assay: Cholinergic receptor muscarinic 1 (CHRM1) small molecule agonists, cell-based qHTS assay (AID 1963589); note: nearly all actives have a fitted effect of over 35% in size
# Summary of the method: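 Each compound was tested at 15 concentrations across three independent runs on dye-loaded CHO cells stably expressing human CHRM1, reading intracellular calcium fluorescence kinetically at 1 sec intervals.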
# [15] = cAMP Responsive Elements (CRE) small molecule agonists, cell-based qHTS assay (AID 1963590)
# Summary of the method: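 Cell line: CRE-bla HEK 293T; medium DMEM/10% dialyzed FBS/0.1 mM NEAA/1 mM pyruvate/25 mM HEPES; 3 h compound exposure; beta-lactamase FRET readout after 2 h substrate loading at RT.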
# [16] = cAMP Responsive Elements (CRE) small molecule antagonists, cell-based qHTS assay (AID 1963591; active = well fitted inhibition curve with a large enough effect in the signal ratio in the repeat runs, not every such curve was filed as active; the % refers to the signal ratio)
# Summary of the method: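 Inhibition of NKH477-driven (0.25 uM final) CRE-beta-lactamase signal in HEK293T cells, 3 h compound exposure at 37 °C, detected by FRET substrate fluorescence.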
# [17] = target: Beta-2 adrenergic receptor (Homo sapiens) (UniProt P07550); assay: Adrenergic beta2 receptor (ADRB2) small molecule antagonists, cell-based qHTS assay (AID 1963592); note: series mostly up to about 92 µM; nearly all actives have a fitted effect of over 50% in size
# Summary of the method: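 Cells (CHO, stable ADRB2 overexpression) incubated 18-20hr at 37C; compounds added from DMSO; agonist mix (1nM isoproterenol, 100uM IBMX, 25uM Ro-20-1724) added; 0.5hr RT; d2-cAMP and anti-cAMP-cryptate added; 1hr RT; 665/615 nm read.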
# [18] = target: D(2) dopamine receptor (Homo sapiens) (UniProt P14416); assay: Dopamine D2 receptor (DRD2) small molecule agonists, cell-based qHTS assay (AID 1963594); note: nearly all actives have a fitted effect of over 35% in size
# Summary of the method: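 HEK293 cells stably expressing DRD2 were cultured 24 h at 37 C, then given Ro20-1724 (0.1 mM final) and compounds for 10 min at room temperature. NKH477 (200nM) was then added for 30 min. cAMP was read by HTRF.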
# [19] = target: D(2) dopamine receptor (Homo sapiens) (UniProt P14416); assay: Dopamine D2 receptor (DRD2) small molecule antagonists, cell-based qHTS assay (AID 1963595; active = well fitted inhibition curve with a large enough effect in the signal ratio in the repeat runs, with a control signal flat; the % refers to the signal ratio)
# Summary of the method: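 Cells were plated and grown for 24 h at 37 °C. Ro20-1724 (0.1 mM final) went in first, then compound for 10 min. NKH477 (200 nM) with quinpirole (12 nM) followed for 30 min at RT, then HTRF detection reagents for 1 h.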
# [20] = p53 small molecule agonists, cell-based qHTS assay with rat liver microsomes (AID 1963578)
# Summary of the method: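 Fluorescence from a beta-lactamase reporter under a p53 response element was measured after cells had been incubated 16 h at 37 C with test compound and rat liver microsomes plus NADPH (0.5 mg/mL final each).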
# Sequence of 5-hydroxytryptamine receptor 2A (Homo sapiens) (P28223 whole entry, looked up): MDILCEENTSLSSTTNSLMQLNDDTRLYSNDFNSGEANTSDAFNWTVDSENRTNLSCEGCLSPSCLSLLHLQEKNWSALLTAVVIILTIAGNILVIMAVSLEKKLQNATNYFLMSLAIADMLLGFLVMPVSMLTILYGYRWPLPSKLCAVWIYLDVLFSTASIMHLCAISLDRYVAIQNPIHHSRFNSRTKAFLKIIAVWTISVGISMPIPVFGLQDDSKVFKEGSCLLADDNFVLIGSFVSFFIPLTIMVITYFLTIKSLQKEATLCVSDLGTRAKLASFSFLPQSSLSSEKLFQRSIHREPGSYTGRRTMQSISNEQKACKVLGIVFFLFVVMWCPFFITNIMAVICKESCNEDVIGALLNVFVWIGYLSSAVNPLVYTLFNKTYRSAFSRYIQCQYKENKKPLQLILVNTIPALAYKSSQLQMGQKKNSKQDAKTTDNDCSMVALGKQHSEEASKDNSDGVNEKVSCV
# Sequence of KiSS-1 receptor (Homo sapiens) (Q969F8 whole entry, looked up): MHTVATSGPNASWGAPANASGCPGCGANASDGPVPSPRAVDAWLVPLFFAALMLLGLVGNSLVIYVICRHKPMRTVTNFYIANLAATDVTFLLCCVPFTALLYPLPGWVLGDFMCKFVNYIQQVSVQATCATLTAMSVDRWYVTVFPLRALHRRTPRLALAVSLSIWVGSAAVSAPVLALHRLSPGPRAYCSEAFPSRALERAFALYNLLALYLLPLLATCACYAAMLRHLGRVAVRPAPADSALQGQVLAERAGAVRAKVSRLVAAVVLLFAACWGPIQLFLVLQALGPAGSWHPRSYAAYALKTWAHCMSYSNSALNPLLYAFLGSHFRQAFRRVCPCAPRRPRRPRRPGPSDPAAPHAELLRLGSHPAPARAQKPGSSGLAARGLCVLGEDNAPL
# Sequence of D(2) dopamine receptor (Homo sapiens) (P14416 whole entry, looked up): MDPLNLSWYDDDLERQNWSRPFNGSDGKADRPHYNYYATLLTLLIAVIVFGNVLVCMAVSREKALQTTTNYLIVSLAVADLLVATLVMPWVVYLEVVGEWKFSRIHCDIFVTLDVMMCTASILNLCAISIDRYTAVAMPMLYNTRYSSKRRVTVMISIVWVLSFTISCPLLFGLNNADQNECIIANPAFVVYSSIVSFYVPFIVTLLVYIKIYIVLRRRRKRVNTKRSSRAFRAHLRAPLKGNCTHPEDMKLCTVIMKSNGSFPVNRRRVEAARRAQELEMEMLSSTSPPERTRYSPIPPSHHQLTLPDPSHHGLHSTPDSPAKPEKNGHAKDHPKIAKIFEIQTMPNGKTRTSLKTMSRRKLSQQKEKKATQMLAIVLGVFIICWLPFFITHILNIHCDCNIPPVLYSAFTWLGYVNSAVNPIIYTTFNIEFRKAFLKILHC
# Sequence of Beta-2 adrenergic receptor (Homo sapiens) (P07550 whole entry, looked up): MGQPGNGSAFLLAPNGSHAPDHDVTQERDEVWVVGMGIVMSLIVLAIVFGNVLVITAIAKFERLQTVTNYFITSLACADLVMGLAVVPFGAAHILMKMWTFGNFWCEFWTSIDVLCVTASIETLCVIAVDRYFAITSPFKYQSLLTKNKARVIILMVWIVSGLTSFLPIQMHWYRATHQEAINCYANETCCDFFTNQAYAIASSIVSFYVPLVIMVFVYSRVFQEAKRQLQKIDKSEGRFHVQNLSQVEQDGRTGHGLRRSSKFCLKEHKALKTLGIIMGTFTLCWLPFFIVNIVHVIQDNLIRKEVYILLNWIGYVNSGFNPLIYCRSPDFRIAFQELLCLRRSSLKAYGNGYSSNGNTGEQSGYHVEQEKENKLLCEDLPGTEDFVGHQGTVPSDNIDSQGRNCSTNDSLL
# Sequence of Gonadotropin-releasing hormone receptor (Homo sapiens) (P30968 whole entry, looked up): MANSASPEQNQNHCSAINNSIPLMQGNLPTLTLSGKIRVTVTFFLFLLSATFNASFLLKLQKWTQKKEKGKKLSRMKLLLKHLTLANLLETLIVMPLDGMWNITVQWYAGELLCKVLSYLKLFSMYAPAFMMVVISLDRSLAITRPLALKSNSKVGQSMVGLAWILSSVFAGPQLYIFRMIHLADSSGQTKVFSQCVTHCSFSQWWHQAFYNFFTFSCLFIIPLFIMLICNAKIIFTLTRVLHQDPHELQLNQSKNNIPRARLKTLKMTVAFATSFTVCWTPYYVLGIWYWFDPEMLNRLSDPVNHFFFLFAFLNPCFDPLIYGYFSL
# Sequence of Muscarinic acetylcholine receptor M1 (Homo sapiens) (P11229 whole entry, looked up): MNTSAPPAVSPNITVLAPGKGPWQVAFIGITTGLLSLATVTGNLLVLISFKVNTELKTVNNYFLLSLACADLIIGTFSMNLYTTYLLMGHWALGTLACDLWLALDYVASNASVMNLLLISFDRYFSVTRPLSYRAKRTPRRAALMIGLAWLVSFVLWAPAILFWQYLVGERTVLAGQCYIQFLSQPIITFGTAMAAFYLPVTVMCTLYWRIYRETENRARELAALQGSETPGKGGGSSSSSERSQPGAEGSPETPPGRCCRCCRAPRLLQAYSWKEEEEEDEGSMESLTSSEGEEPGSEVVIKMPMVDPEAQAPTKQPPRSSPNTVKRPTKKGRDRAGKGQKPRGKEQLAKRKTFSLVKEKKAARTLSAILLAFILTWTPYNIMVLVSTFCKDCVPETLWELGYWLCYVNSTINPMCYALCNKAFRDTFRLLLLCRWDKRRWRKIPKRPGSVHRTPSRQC
structure (smiles),measurement,setting,value
CCCCCC=O,Potency,[1],inactive
same,Potency,[2],inactive
same,Potency,[3],inactive
same,Potency,[4],inactive
same,Potency,[5],inactive
same,Potency,[6],inactive
same,Potency,[7],inactive
same,Potency,[8],inactive
same,Potency,[9],inactive
same,Potency,[10],inactive
same,Potency,[11],inactive
same,Potency,[12],inactive
same,Potency,[13],inactive and 11.9 nM (active)
same,Potency,[14],inactive
same,Potency,[15],inactive
same,Potency,[16],inactive
same,Potency,[17],inactive
same,Potency,[18],inactive
CC(C)(C)CC(C)(C)c1ccc(Nc2ccc(C(C)(C)CC(C)(C)C)cc2)cc1,"activity change, negative = cytotoxicity",[1],0.0348% [at 8.39 µM] (inactive)
same,"activity, positive = activation",[2],-1.24% [at 8.39 µM] (inactive)
same,activity change,[3],"0.129% [at 5.22 µM, stronger effect = higher value] (inactive)"
same,activation,[4],0.255% [at 6.97 µM] (inactive)
same,activation,[5],-0.517% [at 5.23 µM] (inactive)
same,activation,[6],-1.73% [at 5.99 µM] (inactive)
same,"activity change, negative = cytotoxicity",[7],-1.28% [at 5.99 µM] (inactive)
same,"activity change, negative = cytotoxicity",[8],-9.33% [at 5.99 µM] (inactive)
same,"activity change, negative = cytotoxicity",[9],0.663% [at 5.99 µM] (inactive)
same,activation,[10],4.39% [at 5.99 µM] (inactive)
same,"activity, negative = inhibition",[11],-0.349% [at 5.62 µM] (inactive)
same,activation,[12],5.4% [at 7.02 µM] (inactive)
same,"activity, negative = inhibition",[13],-10.6% [at 5.58 µM] (inactive)
same,activation,[14],0.016% [at 6.97 µM] (inactive)
same,activation,[15],-1.83% [at 8.39 µM] (inactive)
same,"activity change, negative = inhibition",[16],-1.43% [at 8.39 µM] (inactive)
same,"activity change, negative = inhibition",[17],-0.838% [at 8.39 µM] (inactive)
same,activation,[18],1.28% [at 8.39 µM] (inactive)
same,"activity change, negative = inhibition",[19],-0.278% [at 8.38 µM] (inactive)
O=C(O)CSCC(=O)NC1CCSC1=O (stereo unspecified),Potency,[1],inactive
same,Potency,[2],inactive
same,Potency,[3],inactive
same,Potency,[4],inactive
same,Potency,[5],inactive
same,Potency,[6],inactive
same,Potency,[7],inactive
same,Potency,[8],inactive
same,Potency,[9],inactive
same,Potency,[10],inactive
same,Potency,[11],inactive
same,Potency,[13],inactive
same,Potency,[14],inactive
same,Potency,[15],inactive
same,Potency,[16],inactive
same,Potency,[17],inactive
same,Potency,[18],inactive
same,Potency,[19],inactive
c1ccc(CCCc2ccncc2)cc1,Potency,[1],inactive
same,Potency,[2],48.6 µM (active)
same,Potency,[3],inactive
same,Potency,[4],inactive
same,Potency,[5],inactive
same,Potency,[6],inactive
same,Potency,[7],inactive
same,Potency,[8],inactive
same,Potency,[9],inactive
same,Potency,[10],inactive
same,Potency,[11],inactive
same,Potency,[12],inactive
same,Potency,[14],inactive
same,Potency,[16],inactive
same,Potency,[17],inactive
same,Potency,[18],inactive
same,Potency,[19],inactive
CC(=O)Oc1cccc(O)c1,Potency,[1],inactive
same,Potency,[2],inactive
same,Potency,[3],inactive
same,Potency,[4],inactive
same,Potency,[5],inactive
same,Potency,[6],inactive
same,Potency,[9],inactive
same,Potency,[10],inactive
same,Potency,[11],inactive
same,Potency,[12],inactive
same,Potency,[13],inactive
same,Potency,[14],inactive
same,Potency,[15],inactive
same,Potency,[16],inactive
same,Potency,[17],inactive
same,Potency,[18],inactive
same,Potency,[19],inactive
N=C(N)c1ccc2cc(OC(=O)c3ccc(N=C(N)N)cc3)ccc2c1,Potency,[1],inactive
same,Potency,[2],inactive
same,Potency,[3],inactive
same,Potency,[4],inactive
same,Potency,[5],inactive
same,Potency,[20],inactive
same,Potency,[7],inactive
same,Potency,[8],inactive
same,Potency,[9],inactive
same,Potency,[10],inactive
same,Potency,[11],inactive
same,Potency,[12],inactive
same,Potency,[13],inactive
same,Potency,[14],inactive
same,Potency,[15],inactive
same,Potency,[16],inactive
same,Potency,[17],inactive
same,Potency,[18],inactive
[Cl][In]([Cl])[Cl],Potency,[1],inactive
same,Potency,[2],3.44 µM (active)
same,Potency,[3],inactive
same,Potency,[4],inactive
same,Potency,[5],inactive
same,Potency,[6],inactive
same,Potency,[7],inactive
same,Potency,[9],inactive
same,Potency,[10],inactive
same,Potency,[11],inactive
same,Potency,[12],inactive
same,Potency,[14],inactive
same,Potency,[15],inactive
same,Potency,[16],inactive
same,Potency,[18],inactive
same,Potency,[19],inactive
Nc1c(NC/C=C\COc2cc(CN3CCCCC3)ccn2)c(=O)c1=O,"activity change, negative = cytotoxicity",[1],1.77% [at 19 µM] (inactive)
same,"activity, positive = activation",[2],-5.23% [at 19 µM] (inactive)
same,activity change,[3],"-0.254% [at 11.8 µM, stronger effect = higher value] (inactive)"
same,activation,[4],1.38% [at 15.8 µM] (inactive)
same,activation,[5],0.206% [at 11.8 µM] (inactive)
same,activation,[6],-4.01% [at 13.5 µM] (inactive)
same,"activity change, negative = cytotoxicity",[7],5.4% [at 13.5 µM] (inactive)
same,"activity change, negative = cytotoxicity",[8],1.94% [at 13.5 µM] (inactive)
same,"activity change, negative = cytotoxicity",[9],-0.902% [at 13.5 µM] (inactive)
same,activation,[10],-1.45% [at 13.5 µM] (inactive)
same,activation,[12],1.98% [at 15.9 µM] (inactive)
same,"activity, negative = inhibition",[13],-18.5% [at 12.6 µM] (inactive)
same,activation,[14],-0.0227% [at 15.8 µM] (inactive)
same,activation,[15],0.666% [at 19 µM] (inactive)
same,"activity change, negative = inhibition",[16],-4.15% [at 18.9 µM] (inactive)
same,"activity change, negative = inhibition",[17],0.774% [at 19 µM] (inactive)
same,activation,[18],-7.29% [at 19 µM] (inactive)
same,"activity change, negative = inhibition",[19],0.891% [at 18.9 µM] (inactive)
